The full list was thinned out, with hits kept by preference.
NTMT1 inhibitor: NTMT1 methyltransferase inhibition. Q9BV86. NTMT1 MTase-Glo SAH luminescence, purified enzyme. Potency, µM (top dose mostly 114 µM), without a hit: top-dose activity change, negative = inhibition, usual class: inhibitors. 59,000 tested, 2.5% active;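 also: plate controls were DMSO vehicle for no effect and no enzyme for full effect; nearly all actives have a fitted effect of over 65% in size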
Target sequence (Q9BV86 whole entry, looked up): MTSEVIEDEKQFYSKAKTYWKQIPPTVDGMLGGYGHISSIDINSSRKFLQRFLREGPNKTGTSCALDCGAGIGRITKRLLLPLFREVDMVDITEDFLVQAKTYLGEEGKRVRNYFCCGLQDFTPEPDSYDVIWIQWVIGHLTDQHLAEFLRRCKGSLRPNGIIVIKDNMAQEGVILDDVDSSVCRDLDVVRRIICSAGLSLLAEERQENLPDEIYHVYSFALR
FH mod: Identification of activators of human fumarate hydratase by quantitative high-throughput screening | Fumarate hydratase, mitochondrial (Homo sapiens), P07954 | FH coupled MDH/diaphorase resazurin fluorescence, 15 min | Potency, µM (titrated, usually from 79.9 µM), inactives show at the highest dose activity change, negative = inhibition, actives largely listed as inhibitors | 54,000 tested, 0.22% active | AID 1347055, 2019; also: % is scaled to controls: 0 for no effect and ±100 for the full control effect; the screen sought activators but most active calls are inhibition curves; nearly all actives have a fitted effect of over 45% in size
GALC G270D up: galactocerebrosidase G270D activity enhancement, cell-based; AID 1159614; P54803; 145M-Twi-hGALC-G270D cells (Twitcher mouse brain line with human GALC G270D), HMU-beta-Gal fluorescence, 48 h; 45,000 tested, 0.1% active; Potency, µM (series often up to 57.5 µM), most hits filed as activators; also: 0% is about no effect; nearly all actives have a fitted effect of over 65% in size
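Live 145M-Twi cells (Twitcher mouse brain-derived, GALC-null) stably expressing human GALC-G270D, with a wild-type GALC line, were compound-treated. Residual GALC activity was then read as fluorescence from 0.1 mM final HMU-β-gal at pH 5.2; higher signal means activation.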
* = called active by the depositor; i = inactive; ? = inconclusive; nt = no result shown; ! = not confirmed by another sample; [ ] = remark or other dose. Calls follow the shape of the dose curve; as a rule, active = well fitted curve in the direction sought with a large enough effect; inconclusive = small, poorly fitted or top-dose-only effect, or another doubt; inactive = no such curve, though single readings can be large; an effect the other way counts as inactive or inconclusive. Potency is read from the fitted curve at half-maximal effect.

SMILES	NTMT1 inhibitor	FH mod	GALC G270D up
CC/C(=C(\c1ccccc1)c1ccc(OCCN(C)C)cc1)c1ccccc1	?	?	i
Cc1c(-c2ccccc2)c(=O)oc2c(CN3CCN(C)CC3)c(O)ccc12	-7%	5%	4.5µM*
CCC(C)C(=O)O[C@H]1C[C@](C)(O)[C@]23OC(C)(C)[C@H](C[C@H](OC(=O)c4ccccc4)[C@]2(COC(C)=O)[C@H]1OC(=O)C(C)CC)[C@H]3OC(C)=O (stereo partly specified)	10%[12.6 µM]	0%[20.6 µM]	nt
Clc1ccccc1-c1ccc2ncnc(NCc3ccc4c(c3)OCO4)c2c1	3%	nt	nt
CN(C)C/C=C/C(=O)Nc1cccc(C(=O)Nc2ccc(Nc3nccc(-c4cccnc4)n3)cc2)c1	?	-6%	nt
c1cncc(-c2ccc3ncnc(NCc4ccc5c(c4)OCO5)c3c2)c1	-9%	nt	nt
CCC(=C(c1ccc(O)cc1)c1ccc(OCCNC)cc1)c1ccccc1	24µM*	-4%[53.3 µM]	nt
CCOc1ccc(-c2nn3ncccc3c2-c2ccc(S(C)(=O)=O)cc2)cc1	-4%[57.5 µM]	-26%	nt
CN1CCCN(C(=O)c2cccc(-c3ccc(C=C4C(=O)Nc5ccc(Cl)cc54)o3)c2)CC1	7.1µM*	-3%[53.3 µM]	nt
CC(C)(C)c1cccc(NC(=O)Nc2nnc(-c3ccncc3)s2)c1	7%	nt	nt
CCCCN(C)C(=O)Cn1nc(-c2cncnc2)ccc1=O	4%	nt	nt
CCCc1cc(F)c(S(=O)(=O)N2CCN(S(=O)(=O)c3ccc4c(c3)OCCO4)CC2)cc1F	12%	nt	nt
Cc1ccc2nc(-c3ccc(NC(=O)C(F)(F)F)cc3)sc2c1	5%	3%	14µM*
COc1ccc2oc(=O)c(-c3nc4ccc(C)cc4[nH]3)cc2c1	22%	-4%	i
CN1CCN(Cc2ccc(Nc3ncc(Cl)c(Nc4ccccc4S(=O)(=O)N(C)C)n3)cc2)CC1	?	0%[13.5 µM]	nt
CCc1nnc2c(N3CCN(c4cccc(C(F)(F)F)c4)CC3)nc3ccccc3n12	17%	-17%	i
CNC1CCC(N(Cc2cccc(-c3ccncc3)c2)C(=O)c2sc3c(F)ccc(F)c3c2Cl)CC1 (stereo unspecified)	71µM*!	-4%	nt
CC(C)N(CCCNC(=O)Nc1ccc(C(C)(C)C)cc1)C[C@H]1O[C@@H](n2cc(Br)c3c(N)ncnc32)[C@H](O)[C@H]1O	19µM*	2%[53.3 µM]	nt
C[C@H](Oc1cc(-c2cnn(C3CCNCC3)c2)cnc1N)c1c(Cl)ccc(F)c1Cl	?	-3%	nt
Cc1cn(C)c(CC(=O)N2CCN(c3cccc(C(F)(F)F)c3)CC2)c1C(=O)O	-7%	-8%	i
COc1ccc(Cl)c(Nc2ncnc3cc(OCC4CCN(C)CC4)c(OC)cc23)c1	28µM*	-2%	nt
c1ccc(-c2cnn3cc(-c4ccc(OCCN5CCOCC5)cc4)cnc23)cc1	4%	-9%	nt
CS(=O)(=O)N1CCc2cc(C(=O)NCCc3ccccc3)ccc21	15%	-2%	i
Cc1ccc(S(=O)(=O)Nc2cnccc2C(=O)Nc2nc(-c3ccccc3F)cs2)cc1	-19%	nt	nt
COc1c(C)cnc(Cn2cc(C#CCC(C)(C)O)c3c(Cl)nc(N)nc32)c1C	-7%[57.5 µM]	-5%	nt
SMILES	NTMT1 inhibitor	FH mod	GALC G270D up
CCCCN(CCCC)S(=O)(=O)c1ccc(C(=O)Nc2sc3c(c2C(N)=O)CCN(CC)C3)cc1	2%	-4%	i
COc1ccc(CCN2CCN(CCCc3ccccc3)CC2)cc1OC	89µM*!	3%	nt
Cc1cc(Nc2cccc(C(F)(F)F)c2)nc2ccc(NC(=O)c3cncc(Br)c3)cc12	2%	32µM*	i
CC(C)[C@@](C)(O)[C@@H]1CN(c2nc(-c3[nH]nc4ncccc34)c(F)cc2Cl)CCN1	?	0%	nt
Cc1ccccc1NC(=O)c1c(NC(=O)C(F)(F)F)sc2c1CCCCC2	-6%	?	i
COc1cc2c(Nc3ccc(Cl)c(Cl)c3F)ncnc2cc1OCC1C[C@@H]2CN(C)C[C@@H]2C1 (stereo partly specified)	11µM*	-25%	nt
CCOC(=O)C1CCN(c2cc3c(cc2NC(=O)c2ccc(Cl)cc2)n(C)c(=O)n3C)CC1	-12%	20µM*	i
CC(C)(C)OC(=O)N1CCN(c2cnc(NCc3ccc(-c4ccc(C#N)cc4)o3)cn2)CC1	-3%	nt	nt
COc1cc2cc(CNc3ccccc3)c(=O)n(CC(=O)Nc3cc(C)cc(C)c3)c2cc1OC	-25%	-18%	40µM*
Cc1ccc(OCc2nc(-c3ccc(C(=O)N4CCN(c5cccc(C(F)(F)F)c5)CC4)cc3)oc2C)cc1	2%	?	i
Cc1nn(CC(=O)N2CCN(c3cccc(C(F)(F)F)c3)CC2)c(=O)c2cccn12	-3%	-9%	i
CN(C)C/C=C/C(=O)Nc1cccc(C(=O)Nc2cccc(Nc3ncc(Cl)c(-c4c[nH]c5ccccc45)n3)c2)c1	?	11%	nt
CC1NC(=O)CCCNC(=O)C(Cc2c[nH]c3ccccc23)NC(=O)C(C)NC(=O)C(C(C)C)NC(=O)C(C(C)c2ccccc2)NC(=O)C(C(C)C)NC1=O (stereo unspecified)	7%[12.6 µM]	7%[20.6 µM]	nt
COc1ccc(OC)c(CNC(=O)c2ccc3c(c2)c(C)c(C)n3Cc2ccc(Cl)cc2)c1	20%	-18%	i
O=C(/C=C/n1cnc(-c2cc(C(F)(F)F)cc(C(F)(F)F)c2)n1)NNc1cnccn1	17%[57.5 µM]	5%	nt
Cc1c(OCC(F)(F)F)ccnc1CS(=O)c1nc2ccccc2[nH]1 (stereo unspecified)	45µM*!	-9%[53.3 µM]	i
O=C(Nc1ccn(Cc2ccc(O)cc2C(F)(F)F)n1)c1c(F)cccc1F	?	4%	nt
O=c1c(O)c(-c2ccc(O)c(O)c2)oc2cc(O)ccc12	50µM*!	27µM*![activator]	nt
Cc1c(Cl)cccc1Nc1nc2ccc(C(=O)c3ccccc3)cc2n2cnnc12	19%	-19%	i
COC(=O)Nc1nc2ccc(C(=O)c3cccs3)cc2[nH]1	28µM*!	-15%[53.3 µM]	i
COc1ccc2nc(S(=O)Cc3ncc(C)c(OC)c3C)[nH]c2c1 (stereo unspecified)	32µM*!	5%[53.3 µM]	i
CCOC(=O)c1cccc(NS(=O)(=O)c2ccc(-c3coc(C)n3)cc2)c1	-2%	-20%	i
NC[C@H]1O[C@@H](n2cnc3c(N)ncnc32)[C@H](O)[C@@H]1O	nt	-22%[53.3 µM]	nt
N#C/C(=C\c1ccc(-c2ccc(C(=O)O)cc2)o1)C(=O)Nc1ccccc1C(=O)O	2%	14µM*	i

Screening data (PubChem BioAssay)
